Data published in article PMC4336329 (PLoS ONE, 2015).
Out of some 310,000 compounds screened, about 14,000 (4.5%) showed an effect of 50% or more. The effect is printed as a negative number. Many of the other results were omitted from the sample, so strong results are more common in it than they were.

Target: human ether-à-go-go-related gene (hERG) potassium channel (human, UniProt Q12809)
Test: primary screen, population patch clamp on CHO cells stably expressing hERG; higher = less effect of the substance
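Further: peak tail current of the secondary pulse compared with the same well before compound.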

human ether-à-go-go-related gene (hERG) potassium channel, sequence (Q12809 whole entry, looked up): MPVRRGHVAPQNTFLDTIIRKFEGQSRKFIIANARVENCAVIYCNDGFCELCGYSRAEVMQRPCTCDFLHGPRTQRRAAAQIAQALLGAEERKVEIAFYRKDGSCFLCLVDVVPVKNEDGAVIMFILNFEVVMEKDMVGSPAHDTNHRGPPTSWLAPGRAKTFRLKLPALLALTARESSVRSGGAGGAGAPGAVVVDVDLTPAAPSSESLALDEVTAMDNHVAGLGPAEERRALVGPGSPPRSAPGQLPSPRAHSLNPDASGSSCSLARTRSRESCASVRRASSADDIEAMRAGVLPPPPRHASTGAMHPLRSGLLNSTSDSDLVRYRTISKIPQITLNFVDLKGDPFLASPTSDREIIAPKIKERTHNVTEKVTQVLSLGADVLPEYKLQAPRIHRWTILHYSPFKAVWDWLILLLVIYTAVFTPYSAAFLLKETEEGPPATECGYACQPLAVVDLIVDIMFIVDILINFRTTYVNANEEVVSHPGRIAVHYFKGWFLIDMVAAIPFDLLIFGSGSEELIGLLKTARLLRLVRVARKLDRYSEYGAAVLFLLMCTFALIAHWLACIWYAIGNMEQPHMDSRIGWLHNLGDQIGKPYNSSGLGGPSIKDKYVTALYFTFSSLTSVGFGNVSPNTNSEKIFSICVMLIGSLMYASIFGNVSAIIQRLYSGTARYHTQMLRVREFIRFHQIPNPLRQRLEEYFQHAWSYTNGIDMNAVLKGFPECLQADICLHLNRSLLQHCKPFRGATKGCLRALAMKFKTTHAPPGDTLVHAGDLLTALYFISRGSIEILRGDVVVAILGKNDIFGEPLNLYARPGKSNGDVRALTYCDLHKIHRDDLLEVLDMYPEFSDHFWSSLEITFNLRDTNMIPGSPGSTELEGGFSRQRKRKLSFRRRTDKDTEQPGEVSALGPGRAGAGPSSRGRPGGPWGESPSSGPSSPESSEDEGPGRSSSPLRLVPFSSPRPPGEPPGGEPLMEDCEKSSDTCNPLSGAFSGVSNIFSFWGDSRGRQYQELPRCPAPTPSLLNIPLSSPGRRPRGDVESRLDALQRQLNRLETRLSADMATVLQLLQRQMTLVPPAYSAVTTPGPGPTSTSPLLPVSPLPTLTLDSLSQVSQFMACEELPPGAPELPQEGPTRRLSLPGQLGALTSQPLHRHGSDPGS

Compared with `CC(C)NC(=O)CSc1nc2[nH]ncc2c(=O)[nH]1`, `CCn1c(C)nnc1SCC(=O)Nc1ccc(Cl)cc1` is lower in “hERG current change (%, negative = inhibition) at 10uM” value: 15.6% for the first, 10.3% for the second.

Compared with `O=C(NCc1ccco1)c1ccc(OCC2CCCO2)cc1` (stereo not drawn), `O=C(Nc1sc2c(c1C(=O)NCC(O)CO)CCCC2)c1ccccc1` (stereo not drawn) is higher in “hERG current change (%, negative = inhibition) at 10uM” value: -23.2% for the first, 6.02% for the second.

First: CCOc1ccccc1CNC(=O)C1CCCN(c2ncnc3c2nc2n3CCCCC2)C1 (stereo not drawn)
Second: O=C(NCc1ccccc1)C1CCCN(c2ncnc3c2nc2n3CCCCC2)C1 (stereo not drawn)
The “hERG current change (%, negative = inhibition) at 10uM” value of the first is higher: -51.6% for the first, -69.1% for the second.

Going from `COc1ccccc1CNC(=O)C1CCN(c2ncnc3c2nc2n3CCCCC2)CC1` to `COc1ccc(OC)c(CCNC(=O)C2CCN(c3ncnc4c3nc3n4CCCCC3)CC2)c1`, the “hERG current change (%, negative = inhibition) at 10uM” value falls from 6.69% to -0.169%.

Compared with `CCc1cccc(NC(=O)C2CCCN(c3ncnc4c3nc3n4CCCCC3)C2)c1` (stereo not drawn), `COc1cccc(NC(=O)C2CCCN(c3ncnc4c3nc3n4CCCCC3)C2)c1` (stereo not drawn) is lower in “hERG current change (%, negative = inhibition) at 10uM” value: -46.4% for the first, -67.4% for the second.

Compared with `COc1cc(NC(=O)C2CCCN(c3ncnc4c3nc3n4CCCCC3)C2)cc(OC)c1OC` (stereo not drawn), `COc1ccc(OC)c(CNC(=O)C2CCCN(c3ncnc4c3nc3n4CCCCC3)C2)c1` (stereo not drawn) is lower in “hERG current change (%, negative = inhibition) at 10uM” value: -6.46% for the first, -59% for the second.

Compared with `O=C(NCc1ccc(Cl)cc1)C1CCCN(c2ncnc3c2nc2n3CCCCC2)C1` (stereo not drawn), `Cc1ccc(CNC(=O)C2CCCN(c3ncnc4c3nc3n4CCCCC3)C2)cc1` (stereo not drawn) is higher in “hERG current change (%, negative = inhibition) at 10uM” value: -55.4% for the first, -49% for the second.

First: Cc1ccccc1CN1CCC(CNC(=O)C2CCCN(c3ncnc4c3nc3n4CCCCC3)C2)CC1 (stereo not drawn)
Second: Cc1ccc(CN2CCC(CNC(=O)C3CCCN(c4ncnc5c4nc4n5CCCCC4)C3)CC2)cc1 (stereo not drawn)
The “hERG current change (%, negative = inhibition) at 10uM” value of the first is higher: -7.3% for the first, -45% for the second.

Compared with `CSc1cccc(NC(=O)C2CCCN(c3ncnc4c3nc3n4CCCCC3)C2)c1` (stereo not drawn), `Cc1ccc(NC(=O)C2CCCN(c3ncnc4c3nc3n4CCCCC3)C2)cc1Cl` (stereo not drawn) is higher in “hERG current change (%, negative = inhibition) at 10uM” value: -47.9% for the first, -6.39% for the second.

Going from `C/C(CC(=O)Nc1ccc([N+](=O)[O-])cc1)=N/NC(=O)C1C2CCCCC21` (stereo not drawn) to `CC(=O)c1ccc(NC(=O)C2CCCN(c3ncnc4c3nc3n4CCCCC3)C2)cc1` (stereo not drawn), the “hERG current change (%, negative = inhibition) at 10uM” value falls from -21.7% to -24.1%.

First: O=C(Nc1ccc(NC(=O)c2ccc3c(c2)OCO3)cc1)c1cccc(Cl)c1
Second: COc1ccc(NC(=O)n2ncc3cc(Cl)ccc32)cc1OC
The “hERG current change (%, negative = inhibition) at 10uM” value of the first is higher: 24.9% for the first, 21.3% for the second.

Compared with `Cc1onc(-c2ccccc2)c1C(=O)OCCOc1ccc([N+](=O)[O-])cc1[N+](=O)[O-]`, `CS(=O)(=O)Oc1ccc2c(c1)O/C(=C\C=C\c1ccccc1)C2=O` is higher in “hERG current change (%, negative = inhibition) at 10uM” value: -17.9% for the first, 8.05% for the second.

Going from `O=C(CCN1C(=O)COc2ccccc21)NCc1cccnc1` to `O=C(O)Cc1cccc2ccccc12`, the “hERG current change (%, negative = inhibition) at 10uM” value rises from 6.28% to 16.6%.

Going from `Cc1c(NC(=O)C2CC(c3ccc(F)cc3)=NO2)c(=O)n(-c2ccccc2)n1C` (stereo not drawn) to `CCC1(C)Cc2ccccc2-c2nc(NCCCO)n(-c3ccccc3)c(=O)c21` (stereo not drawn), the “hERG current change (%, negative = inhibition) at 10uM” value falls from -3.93% to -48.6%.

First: O=S(=O)(NN=C1CCCCCCC1)c1ccc(Br)cc1
Second: CN(CC(=O)NCCCc1ccccc1)S(=O)(=O)c1ccc(Br)cc1
The “hERG current change (%, negative = inhibition) at 10uM” value of the first is higher: 4.3% for the first, -7.88% for the second.

First: Cc1ccc(-c2noc(CN(C)C(=O)c3ccc(Br)o3)n2)cc1
Second: Cc1ccc(S(=O)(=O)Cc2ccc(C(=O)N3CCC(C(N)=O)CC3)o2)cc1
The “hERG current change (%, negative = inhibition) at 10uM” value of the first is lower: -18.7% for the first, 30.7% for the second.

Going from `O=C(CCCn1c(=O)[nH]c2ccsc2c1=O)NCc1cccs1` to `O=C(COC(=O)CNC(=O)c1cccs1)Nc1ccc(C(F)(F)F)cc1[N+](=O)[O-]`, the “hERG current change (%, negative = inhibition) at 10uM” value falls from 4.11% to -44%.

Going from `CCCCN(C(=O)CN1C(=O)C2CC=CCC2C1=O)c1c(N)n(CCC)c(=O)[nH]c1=O` (stereo not drawn) to `CCCOc1ccc(/C=C2\SC(N)=NC2=O)cc1OC`, the “hERG current change (%, negative = inhibition) at 10uM” value falls from 4.14% to 3.66%.

Going from `O=C(O)c1cccc2c(/C=N/Nc3ccccn3)c[nH]c12` to `CC(C)(C)N(Cc1cc2ccccc2[nH]c1=O)C(=O)c1ccco1`, the “hERG current change (%, negative = inhibition) at 10uM” value rises from -1.13% to 8.21%.

Going from `CC(C)N(Cc1ccccc1)C(=O)C1CCCN(c2ncnc3c2nc2n3CCCCC2)C1` (stereo not drawn) to `CN(Cc1ccccc1)C(=O)C1CCCN(c2ncnc3c2nc2n3CCCCC2)C1` (stereo not drawn), the “hERG current change (%, negative = inhibition) at 10uM” value falls from -44.3% to -66%.

First: O=C(NCC1CCN(Cc2ccc(F)cc2)CC1)C1CCCN(c2ncnc3c2nc2n3CCCCC2)C1 (stereo not drawn)
Second: O=C(NCC1CCN(Cc2ccc(Cl)cc2)CC1)C1CCCN(c2ncnc3c2nc2n3CCCCC2)C1 (stereo not drawn)
The “hERG current change (%, negative = inhibition) at 10uM” value of the first is higher: -39.6% for the first, -65.7% for the second.

Compared with `CN(Cc1ccco1)C(=O)C1CCCN(c2ncnc3c2nc2n3CCCCC2)C1` (stereo not drawn), `CN(C(=O)C1CCCN(c2ncnc3c2nc2n3CCCCC2)C1)c1cccc(Cl)c1` (stereo not drawn) is lower in “hERG current change (%, negative = inhibition) at 10uM” value: 5.57% for the first, -45.9% for the second.

Compared with `CC(C)N(CCNC(=O)C1CCCN(c2ncnc3c2nc2n3CCCCC2)C1)Cc1ccccc1` (stereo not drawn), `Cc1ccccc1N(C)C(=O)C1CCCN(c2ncnc3c2nc2n3CCCCC2)C1` (stereo not drawn) is higher in “hERG current change (%, negative = inhibition) at 10uM” value: -37.3% for the first, -7.96% for the second.

Going from `CCN(C(=O)C1CCCN(c2ncnc3c2nc2n3CCCCC2)C1)c1cccc(Cl)c1` (stereo not drawn) to `O=C(Nc1ccc(Cl)cc1)C1CCCN(c2ncnc3c2nc2n3CCCCC2)C1` (stereo not drawn), the “hERG current change (%, negative = inhibition) at 10uM” value rises from -62.5% to -50.1%.

First: O=C(C1CC1)N1CCCN(C(=O)C2CC2)CC1
Second: CC1CCc2c(sc(NC(=O)CCC(=O)O)c2C(=O)NC2CC2)C1 (stereo not drawn)
The “hERG current change (%, negative = inhibition) at 10uM” value of the first is lower: 16.3% for the first, 18.1% for the second.

First: c1ccc(COc2ccccc2CNc2nn[nH]n2)cc1
Second: COc1ccc(NC(=O)CSc2nnc(NC(=O)C3CCC3)s2)c(OC)c1
The “hERG current change (%, negative = inhibition) at 10uM” value of the first is higher: 13.1% for the first, 12.6% for the second.

Compared with `COc1ccc2no[n+]([O-])c2c1`, `CC(C)N(C(=O)Nc1ccc2nsnc2c1)C(C)C` is lower in “hERG current change (%, negative = inhibition) at 10uM” value: 28.1% for the first, 0.592% for the second.
